Experimental data: PubChem BioAssay (NCI)
Compounds without any hit were thinned out: in the full panel of roughly 83,000, 20% have a hit.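 Assay: single dose, 48 h. Readout: percent growth (0 = no net growth; negative = cell death). Active: <10.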 Values without a mark were called inactive. Active and inactive are the calls of the source.

System: HL-60(TB) leukemia
Assay: NCI-60 one-dose screen, 48 h (100 = growth as untreated, 0 = no growth, -100 = all killed)
Conditions: 10 µM unless noted

Compound | growth
O=C(O)C1(Cc2cccc(Nc3nccs3)n2)CCC(Oc2cccc(Cl)c2F)CC1 (stereo not given) | 50.7%
NC(Cc1ccc(O)c([N+](=O)[O-])c1)C(=O)O (stereo not given) | 114%
COc1cc(-c2cc(-c3cc(OC)c(OC)c(OC)c3)nc3nc(N)[nH]c(=O)c23)ccc1Oc1ccnc2cc(Cl)ccc12 | 11.4%
CCCCN(Cc1ccc(C(=O)NO)cc1)C(=O)Nc1ccc(OCCCCCCCCCn2cc(CCCCC(=O)N[C@H](C(=O)N3C[C@H](O)C[C@H]3C(=O)NCc3ccc(-c4scnc4C)cc3)C(C)(C)C)nn2)cc1 | 21.6%
O=C(Nc1ccccc1-c1nc2ccccc2c(=O)[nH]1)c1cc2ccccc2[nH]1 | 65.5%
O=C1/C(=C/c2ccc([N+](=O)[O-])cc2)CN(C(=O)CCN2CCC(=NO)CC2)C/C1=C\c1ccc([N+](=O)[O-])cc1 | 2.62% (active)
CC1(C)[C@@H](O)CC[C@]2(C)[C@H]3CC[C@@H]4[C@H]5[C@H](C(=O)/C=C/c6ccc(C(F)(F)F)cc6)CC[C@]5(CO)CC[C@@]4(C)[C@]3(C)CC[C@@H]12 | 28.1%
CCOC(=O)[C@@H]1[C@H](c2ccccc2)[C@H]([N+](=O)[O-])[C@H](c2cn(-c3ccccc3)nc2C)N1Cc1ccccc1 | 77.7%
COc1ccc(-c2cc(-c3ccc(Nc4nc(Nc5ccccc5)nc(Nc5ccc(Cl)cc5)n4)cc3)nc(N)n2)cc1 | 101%
FC(F)(F)c1cc(CNc2nc(Cl)ncc2Br)cc(C(F)(F)F)c1 | 85.2%
